Several values for one entry are separate records, joined by “and”; a condition that tells them apart may be missing. Identical values can stand only once. Records with an inconclusive call do not appear. Some structures have more than one record in an assay (separate samples or runs), and their calls can disagree. Activity calls are given as the source filed them. The call rests on the fitted dose curve.
Test: qHTS assay to identify small molecule agonists of the hypoxia (HIF-1) signaling pathway - cell viability counter screen (AID 1224844); further: nearly all actives have a fitted effect of over 50% in size
Conditions: HRE-bla ME-180 viability, CellTiter-Glo luminescence, 17 h; series mostly up to 76.8 µM; activity change, negative = cytotoxicity: at the top concentration
From the text: National Center for Advancing Translational Sciences [NCATS]
NIH Chemical Genomics Center [NCGC]
U.S. Environmental Protection Agency [EPA]
National Institutes of Environmental Health Sciences [NIEHS]
National Toxicology Program [NTP]
U.S. Food and Drug Administration [FDA]
Hypoxia-inducible factor-1 (HIF-1) is the major hypoxia-regulated transcription factor that controls cellular responses to low oxygen concentration. HIF-1 is composed of two subunits: hypoxia responsive HIF-1-alpha and constitutively expressed HIF-1-beta, which is also known as aryl hydrocarbon receptor nuclear translocator. During hypoxic conditions, HIF-1-alpha heterodimerizes with HIF-1-beta and translocates into the nucleus where the HIF-1 complex binds to the hypoxia-response element (HRE) and activates expression of target genes such as VEGF (vascular endothelial growth factor). The HIF-1 pathway is essential to normal growth and development, and is involved in the pathophysiology of cancer, inflammation, and ischemia.
Using a beta-lactamase reporter-gene under control of the hypoxia response element, a cell-based assay [CellSensor(TM) HRE-bla ME-180 from Life Technologies, Carlsbad, CA] was used to measure hypoxia-induced signaling. Tox21 10K library compounds were measured for their ability to induce the reporter gene activity. The cytotoxicity of the Tox21 compound library against HRE-bla ME-180 cell line was tested in parallel by measuring cell viability using CellTiter-Glo assay (Promega, Madison, WI) in the same assay wells.
Tox21 Assay Protocol Summary:
HRE-bla ME-180 cells were dispensed at 2,000 cells per well in 6 uL of assay medium containing 0.5% dialyzed FBS into black wall/clear-bottom 1536-well plates using a Multidrop Combi (Thermo Scientific, Waltham, MA) dispenser. After the assay plates were incubated at 37C and 5% CO2 for 5 hrs, 23 nL of compounds dissolved in DMSO, positive controls or DMSO only was transferred to each well of the assay plate using a Pintool station (Kalypsys, San Diego, CA). The assay plates were incubated at 37C and 5% CO2 for 17 hrs. One uL of LiveBLAzerTM B/G FRET substrate (CCF4-AM) (Life Technologies) was added to each well using a Flying Reagent Dispenser (FRD, Aurora Discovery, San Diego, CA). After 2 hr incubation at room temperature, fluorescence intensity (405 nm excitation, 460 nm and 530 nm emissions) was measured using an Envision plate reader (PerkinElmer, Shelton, CT). For cytotoxicity, 4 ul/well of CellTiter-Glo reagent was added into the assay plates using an FRD. After 30 min incubation at room temperature, the luminescence intensity was measured using a ViewLux plate reader (PerkinElmer).
On the % scale 0 is the no-effect control and ±100 the full control effect; potency means the concentration at half of the fitted maximal effect.

SMILES	Potency	activity change, negative = cytotoxicity
O=C(Cl)c1cccc(C(=O)Cl)c1	inactive	–
CC(C)(C)NCC(O)COc1ccccc1OCC1CCCO1 (stereo not given)	–	0.0178% [at 35.3 µM] (inactive)
C/C=C/c1ccc(OCC)c(O)c1	inactive	–
CC(=O)CC(C)=O	–	10.2% (inactive)
Cc1ccnc2c1NC(=O)c1cccnc1N2C1CC1	inactive	–
OCCOCCN1CCN(C(c2ccccc2)c2ccc(Cl)cc2)CC1 (stereo not given)	9.64 µM (active)	–
CCC(=O)/C=C/C1C(C)=CCCC1(C)C (stereo not given)	inactive	–
CCC(C)(Oc1ccc(C2(c3ccc(OC(C)(CC)C(=O)O)cc3)CCCCC2)cc1)C(=O)O (stereo not given)	–	12% [at 35.3 µM] (inactive)
OCC(CO)N[C@H]1C[C@](O)(CO)[C@@H](O)[C@H](O)[C@H]1O	–	-3.48% [at 35.3 µM] (inactive)
COc1ccc(CCN(C)CCCC(C#N)(c2ccc(OC)c(OC)c2)C(C)C)cc1OC (stereo not given)	inactive	–
Cc1cc(C(C)(C)C)c(O)c(C(C)(C)C)c1	inactive	–
C=CS(=O)(=O)O	–	-12.7% (inactive)
Oc1c(Cl)cc(Cl)c(Cl)c1Cc1c(O)c(Cl)cc(Cl)c1Cl	19.4 µM (active) and 19.5 µM (active)	–
O=C(OCc1ccccc1)c1ccc(O)cc1	inactive	–
NC(N)=NC(=O)Cc1c(Cl)cccc1Cl	–	0.104% [at 35.3 µM] (inactive)
CC(C)CCOC(=O)c1ccc(N(C)C)cc1	–	2.36% [at 35.3 µM] (inactive)
O=Nc1ccc(Nc2ccccc2)cc1	55.3 µM (active)	–
O=S(=O)(O)c1ccc2nc(-c3ccccc3)[nH]c2c1	18.6 µM (active) and 10.7 µM (active)	–
CCOc1ccccc1C(N)=O	–	2.77% (inactive)
C=C(C)C(=O)O	inactive	–

SMILES	Potency	activity change, negative = cytotoxicity
CCCCOCCOC(=O)c1ccccc1C(=O)OCCOCCCC	–	18.5% (inactive)
CC(C)(O)CCC(C)(C)O	–	1.37% (inactive)
CC(=O)CC(=O)Nc1ccc2[nH]c(=O)[nH]c2c1	–	-4.85% (inactive)
CO[Si](OC)(OC)c1ccccc1	–	0.476% (inactive)
CN(C)c1ccc2nc3ccc(=[N+](C)C)cc-3sc2c1	5.92 µM (active) and 43.6 µM (active) and inactive	–
CC1=C(C=O)C(C)(C)CC=C1	–	-12.3% (inactive)
CC(=O)OCCOCCOCCOC(C)=O	inactive	–
COC(=O)/C=C/c1ccccc1	inactive	–
O=c1n(CC2CO2)c(=O)n(CC2CO2)c(=O)n1CC1CO1 (stereo not given)	–	9.65% (inactive)
c1cnc2cc3c(cc2n1)C1CNCC3C1	–	8.34% [at 35.3 µM] (inactive)
Cc1cc(Cc2cc(C)cc(C(C)(C)C)c2O)c(O)c(C(C)(C)C)c1	9.82 µM (active) and 9.77 µM (active)	–
Cc1cccc2n[nH]nc12	inactive	–
C[N+]1([O-])CCOCC1	–	8.71% (inactive)
CCCC(=O)c1ccccc1	–	2.04% (inactive)
CCCCCCCCCCCC[N+](C)(C)C	–	-0.923% (inactive)
Nc1cc(S(=O)(=O)O)cc2cc(S(=O)(=O)O)cc(O)c12	inactive and 4.9 µM (active)	–
Cc1cccc(O)c1C	inactive	–
Cc1c(O)cccc1C(=O)N[C@@H](CSc1ccccc1)[C@H](O)CN1C[C@H]2CCCC[C@H]2C[C@H]1C(=O)NC(C)(C)C	12 µM (active) and inactive	–
N[C@@H]1CONC1=O	–	3.91% [at 35.3 µM] (inactive)
CC(=O)O[C@]1(C(C)=O)CC[C@H]2[C@@H]3C[C@H](C)C4=CC(=O)CC[C@]4(C)[C@H]3CC[C@@]21C	inactive	–
